# Measured values: PubChem BioAssay AID588342 (National Center for Advancing Translational Sciences (NCATS), 2011)
# In all, about 360,000 compounds went through this assay and about 25,000 (6.9%) were called active. Another 9% or so got no clear call; they are omitted. Calls come from the whole dose curve; as a rule, active = well fitted inhibition curve with a large enough effect; inconclusive = small, poorly fitted or top-dose-only effect; inactive = flat fitted curve, though single readings scatter. The list comes from a sample in which actives are over-represented; it also holds similar structures and randomly drawn compounds. Entries that show only a call come without a potency.
# Molecular target: Luciferin 4-monooxygenase (Photinus pyralis) (UniProt P08659)
# Sequence (P08659 whole entry, looked up): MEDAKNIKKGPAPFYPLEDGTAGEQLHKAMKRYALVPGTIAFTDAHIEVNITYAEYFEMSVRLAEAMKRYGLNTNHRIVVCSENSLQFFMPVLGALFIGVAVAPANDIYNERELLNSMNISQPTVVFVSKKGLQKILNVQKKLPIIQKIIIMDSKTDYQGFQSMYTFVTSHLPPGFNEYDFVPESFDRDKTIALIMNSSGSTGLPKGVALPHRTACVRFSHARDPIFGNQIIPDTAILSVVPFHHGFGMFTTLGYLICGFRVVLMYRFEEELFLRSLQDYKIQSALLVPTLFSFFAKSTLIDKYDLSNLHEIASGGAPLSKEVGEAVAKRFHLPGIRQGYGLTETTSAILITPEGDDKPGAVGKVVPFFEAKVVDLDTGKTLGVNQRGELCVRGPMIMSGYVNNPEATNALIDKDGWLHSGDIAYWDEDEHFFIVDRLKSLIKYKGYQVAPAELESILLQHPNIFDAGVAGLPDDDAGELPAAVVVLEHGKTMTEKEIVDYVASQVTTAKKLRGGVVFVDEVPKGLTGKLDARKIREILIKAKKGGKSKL
# Test: qHTS profiling assay for firefly luciferase inhibitor/activator using purifed enzyme and Km concentrations of substrates (counterscreen for miR-21 project); note: nearly all actives have a fitted effect of over 55% in size
# Conditions: purified FLuc, luminescence inhibition; series mostly up to 57.5 µM
# Text: MLPCN Grant: 1 R21 NS059478-01 (miR-21 grant) Assay Provider: NCGC NCGC Assay Overview: Firefly (Photinus pyralis) luciferase is one of the most commonly used transcriptional reporters for a number of reasons. It is considered one of the more dynamically responsive reporters -that is, responsive to changes in reporter transcription - as it requires no post-translational modifications and is enzymatically active directly after protein synthesis (Wood, 1998). Additionally, the half-life of the luciferase protein is short relative to other reporter-gene products (Wood, 1995). Whereas reporters with long half-lives potentially allow for increased signal due to accumulation of reporter-gene product, once accumulated in the cell, dynamic changes in reporter-gene expression may be difficult to detect(Fan and Wood, 2007; Almond et al., 2004). It has been shown that wild-type P. pyralis luciferase has a half-life of approximately […] hours in mammalian cells (Thompson et al., 1991). Firefly luciferase reporter-gene assays are also generally considered one of the most sensitive assay types (Wood, 1995; Wood, 1998). Although light produced in a bioluminescence reaction is of lower intensity than that produced during fluorescence emission, this is offset by little to no background light inherent to luminescent assays. Thus the luciferase reporter can be expressed at much lower levels than fluorescent proteins while still providing robust signal. # However, it was initially observed, in 1991, by Thompson et al., that compounds that resemble the substrates of firefly luciferase (FLuc) can act as competitive inhibitors of the enzyme, and that these compounds, upon interaction with luciferase in the cell, can actually stabilize the protein and increase its half-life. Accumulated intracellular FLuc protein can be measured as an increase in luminescence signal, upon addition of detection reagents (which contain high concentrations of FLuc substrates) commonly used in high-throughput screening. In cell-based reporter gene assays that use FLuc as the reporter gene to quantitate the potential influence of a given compound against the target biology, this apparent increase in luminescence can mistakenly be interpreted as identification of a compound that is active against the target of interest. This is the case for the miR-21 FLuc reporter gene assay used to identify inhibitors of the miR-21 pathway (PubChem AID 2289) - compounds of interest will inhibit miR-21 biogenesis/expression or activity, and are identified by causing an increase in luminescence, due to increased FLuc translation. However, FLuc inhibitory compounds that stabilize the FLuc protein will give an identical read-out, making it difficult to distinguish compounds that are active against the target from those active against FLuc. Previous profiling work to determine the prevalence of compounds that affect FLuc enzymatic activity (PubChem AID 411) identified that ~3% of the MLSMR library (then at ~72K) inhibited FLuc. […] Since the MLSMR had grown to ~350K compounds, and since it was expected that a significant percentage of compounds found active in the miR-21 FLuc assay would be FLuc inhibitors, the library was screened for activity against FLuc using a biochemical assay of purified FLuc and KM concentrations of FLuc substrates (D-luciferin and ATP).
# NCGC Assay Protocol Summary: Reagents: 50mM Tris acetate, pH 7.5; 10mM Mg acetate; 10uM D-luciferin (Sigma #L9504); 10uM ATP; 0.01% Tween-20; 0.05% BSA; 10nM P. pyralis luciferase (Sigma #L9506) Control compounds used were two known firefly luciferase inhibitors (compounds (2) and (5) in Auld et al., 2010), and DMSO. […]
row,Compound,Potency
1,O=C(CN1CCCCCC1)Nc1ccc(Br)cc1Br,16.9 µM (active)
2,N#CC(C(=O)c1ccc(S(=O)(=O)N2CCCCCC2)cc1)c1nc2ccccc2[nH]1 (configuration not stated),inactive
3,C=CCN1CCN(C(=O)CCCc2ccccc2)CC1,2.13 µM (active)
4,CCn1c(=O)c(=O)[nH]c2c(=O)oc3ccc(S(=O)(=O)Nc4ccc(OC)cc4)cc3c21,inactive
5,Cc1cccc(N2CCN(C(=O)c3cc4c(=O)oc5ccccc5c4s3)CC2C)c1 (configuration not stated),inactive
6,COc1ccc(OC)c(NC(=O)CSC2=Nc3ccccc3C3=NC(CC(=O)NCCc4ccccc4)C(=O)N23)c1 (configuration not stated),inactive
7,Cc1ccc(CNC(=O)CSc2nnc3c(n2)[nH]c2ccc(F)cc23)cc1,inactive
8,CCOc1ccccc1CNC(=O)c1ccc2c(c1)nc1n2CCC(C)C1 (configuration not stated),inactive
9,CNC(=O)c1csc(Cc2c(Cl)sc3ccc(Cl)cc23)n1,inactive
10,CCCCCCOC(=O)NCC(O)c1ccccc1 (configuration not stated),12 µM (active)
11,Cc1ccc(Nc2ncnc3c2cnn3C)c(C)c1,inactive
12,Cc1cccc(S(=O)(=O)CC(=O)Nc2nc(-c3ccccc3)cs2)c1,inactive
13,CC1=C(c2ccc(C)c(C)c2)S(=O)(=O)NC1=NCc1ccccc1Cl,inactive
14,O=C(CCc1nnc2ccc(NCc3ccco3)nn12)Nc1cc(F)ccc1F,inactive
15,Cc1cc(=O)oc(C)c1C(=O)NC1CC(C)(C)NC(C)(C)C1,inactive
16,CSc1nc2ccc(NC(=O)c3c(F)cccc3F)cc2s1,19 µM (active)
17,c1ccc(-c2cc(-c3nnc4sc(-c5ccccn5)nn34)[nH]n2)cc1,10.7 µM (active)
18,O=C(CSc1ccccc1)Nc1cccc(S(=O)(=O)N2CCOCC2)c1,inactive
19,COc1ccc(C2C(=O)N(C3CCCCC3)CC(=O)N2Cc2ccccc2Cl)cc1OC (configuration not stated),inactive
20,O=C(OCCN1C(=O)c2ccccc2C1=O)Oc1ccccc1,inactive
21,COc1ccc([N+](=O)[O-])cc1NC(=O)c1ccc(N(Cc2ccccc2C)S(C)(=O)=O)cc1,inactive

row,Compound,Potency
1,O=C(COC(=O)c1ccc(O)cc1O)NNC(=O)c1cccs1,inactive
2,COc1cccc(C(=O)NCCSc2ccc(Br)cc2)c1,inactive
3,CN(C(=O)CSc1nnc(-c2ccc3c(c2)OCO3)o1)C1CCS(=O)(=O)C1 (configuration not stated),inactive
4,O=C1c2ccccc2C(=O)N1CCC#Cc1ccc2cc(C3(O)CCCCC3)oc(=O)c2c1,inactive
5,COc1cccc(C(=O)Nc2ccc(N3CCCC3)cc2)c1,4.26 µM (active)
6,Cc1ccc(Nc2c(-c3ccc(C)cc3)nc3cnccn23)cc1,inactive
7,COc1ccc(C(C#N)Nc2ccc(C)cc2)cc1 (configuration not stated),1.69 µM (active)
8,CCOC(=O)c1cc(-c2ccccc2C)n(Cc2cc(C)no2)n1,inactive
9,CCc1ccc(NC(=O)N2CCc3ccccc3C2)cc1,12 µM (active)
10,CCOc1cccc2sc(N3CCN(C(=O)C4CC4)CC3)nc12,inactive
11,CCOc1ccc2c(c1)C(c1ccc(C)cc1)=NNC(c1ccc(C)cc1)=N2,23.9 µM (active)
12,O=C(O)Cc1ccc(NC(=O)Nc2cccc3ccccc23)cc1,inactive
13,CC(Oc1ccc(Br)cc1)C(=O)NC1CCCCCC1 (configuration not stated),inactive
14,CCNC(=O)c1cc2n(n1)CCCN(Cc1ccc(C)cc1)C2=O,inactive
15,CCN1CCN(Cc2c(O)ccc3oc(C)c(C(=O)Nc4ccc(C)cc4C)c23)CC1,inactive
16,CCCN1CCN(CCCNC(=O)c2cnn(-c3ccc(C)cc3)c2-n2cccc2)CC1,inactive
17,Cc1ccccc1CSc1nnc(-c2ccccc2)c(=O)[nH]1,19 µM (active)
18,CN(C)CCN=c1cc(-c2ccccc2)oc2ccc(Cl)cc12,6.01 µM (active)
19,O=S(=O)(c1ccc(Sc2nnc3ccccn23)nc1)N1CCOCC1,inactive
20,CN(C)S(=O)(=O)c1cccc(NC(=O)COC(=O)c2cc(=O)[nH]c(=O)[nH]2)c1,inactive
21,O=S(=O)(NCCS(=O)(=O)N1CCN(c2ccccc2)CC1)c1ccc(Cl)cc1,inactive

row,Compound,Potency
1,COc1ccc(C2CC(=O)Nc3c2c(=O)nc2c(C)cccn32)cc1OC (configuration not stated),inactive
2,COc1cc(CNCCSc2nnnn2C)ccc1OCc1c(F)cccc1Cl,inactive
3,COc1cccc(/C=C2/SC(=S)N(CC(=O)NC3C=CS(=O)(=O)C3)C2=O)c1 (configuration not stated),6.75 µM (active)
4,COC(=O)c1cc(NC(=O)c2nn(C)c(=O)c3ccccc23)cc(C(=O)OC)c1,inactive
5,O=C(NCCCN1CCOCC1)c1cc2c(s1)CCC2,inactive
6,O=C(/C=C/c1ccco1)NC(=S)N1CCCCC1,inactive
7,Cc1onc(-c2ccc(F)cc2F)c1C(=O)Nc1cccc(C(F)(F)F)c1,inactive
8,Cc1cc(Br)ccc1NC(=S)NC1CCCC1,inactive
9,CSc1ccccc1OCc1cc(C(=O)N(C)CCc2c(C)n[nH]c2C)no1,inactive
10,COC(=O)C1=C(c2ccccc2)c2ccccc2S(=O)(=O)N1CC(=O)Nc1ccccc1C(F)(F)F,inactive
11,O=C(Nc1ccncc1)c1cc(-c2ccccn2)nc2ccc(Br)cc12,inactive
12,O=C(NCCC1=CCCCC1)C1CCN(Cc2cnn(-c3ccccc3)c2-n2cccc2)CC1,inactive
13,COc1cccc(NC(=O)c2nn(C34CC5CC(CC(C5)C3)C4)cc2[N+](=O)[O-])c1,inactive
14,COc1ccc(-c2nn(-c3ccccc3)cc2/C=N/Nc2ccccn2)cc1OC,10.7 µM (active)
15,CC1CCCCN1S(=O)(=O)c1ccc(F)c(C(=O)Nc2ccccc2C(F)(F)F)c1 (configuration not stated),inactive
16,COC(=O)[C@H](C)NC(=O)Nc1ccc(OC(F)(F)F)cc1,inactive
17,O=C(COc1cc(Cl)c(Cl)cc1Cl)NCCc1ccccn1,inactive
18,Cc1n[nH]c(=O)nc1N/N=C/c1cccs1,inactive
19,CC(C)Nc1nnc(SCC(=O)c2c[nH]c3ccccc23)s1,inactive
20,Cc1cc(C)nc(N2CCC(C(=O)Nc3ccc4c(c3)OCCO4)CC2)n1,inactive
